As a reminder, the inhibition is the relative decrease from the control value, in per cent.

Nine molecules from PubChem BioAssay can be followed below.

Assay [1] can be described thus: blockers of polyQ-driven CASP3 activation – cell-based (AID 1583). Conditions: polyglutamine-induced caspase-3 activation, cell assay; stronger effect = higher value;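 tested at 10 µM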.
Assay [2] is described as follows: yeast 75Q aggregation reduction – 75Q-TubU reporter (AID 1593). Conditions: Yeast 75Q polyglutamine aggregation reporter.
Assay [3] is described as follows: restoration of touch response, mutant HTT neurons – whole organism, C. elegans mechanosensory neurons, N-terminal huntingtin (AID 1599). As to conditions: C. elegans polyQ-huntingtin mechanosensory neurons, stronger effect = higher value.
A short description of assay [4]: blockers of cytochrome c efflux from mitochondria – biochemical, purified mitochondria (AID 1603).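 Note: mouse liver mitochondria challenged with calcium chloride; signal normalized to the plate average as 100%.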 As to conditions: stronger effect = lower value.
A short description of assay [5]: polyglutamine aggregate formation blockers (AID 1604). As to conditions: polyglutamine-induced protein aggregation inhibition assay; stronger effect = higher value; tested at 2.5 µM.
A short description of assay [6]: rescue of PC12 cells from polyQ htt toxicity – LDH release (AID 1610). Conditions: PC12 mutant huntingtin toxicity, final LDH at 4 uM, stronger effect = lower value. (LDH in the medium is a marker of cell lysis.)
The nature of assay [7]: glutamate transport activators, MN-1 cells, MN-1 cell line (AID 1612).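 Note: tested at 1 µM final; 0% = mean of DMSO vehicle wells on each plate; positive means more glutamate uptake than control and negative means less.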 As to conditions: MN-1 motor neuron cells, stronger effect = higher value.
Assay [8] in a line: 75Q-TubH aggregate inhibition, S. cerevisiae, yeast (AID 1616). As to conditions: S. cerevisiae 75Q-TubH polyglutamine aggregation suppression; stronger effect = higher value.
The nature of assay [9]: GFP-Q80 aggregate reduction, neuronal-like cells, cell-based, NGF-treated PC12, GFPQ80 (AID 1614).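 Note: lower means fewer inclusions and 0 means no inclusions at all.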 Conditions: PC12 NGF-treated GFP-polyQ80 inclusion reduction.
Assay [10] deals with ATP-dependent translocase ABCB1 (Homo sapiens) (UniProt P08183). Kind of assay: P-glycoprotein substrate transport blockade – cell-based (AID 377). As to conditions: MDR1-expressing cells, fluorescent substrate accumulation slope; stronger effect = higher value; concentration not given here.

Each structure is given as a SMILES string. Results filed as inconclusive are left out. For some of these results: Potency and affinity values are given separately. Activity calls are given as the source filed them. Cut-off read from the data, not from the text of the source: active = fluorescence slope change above about 50%; inconclusive = mostly about 31% to 49%; inactive = weaker than that.

ATP-dependent translocase ABCB1 (Homo sapiens), sequence (P08183 whole entry, looked up): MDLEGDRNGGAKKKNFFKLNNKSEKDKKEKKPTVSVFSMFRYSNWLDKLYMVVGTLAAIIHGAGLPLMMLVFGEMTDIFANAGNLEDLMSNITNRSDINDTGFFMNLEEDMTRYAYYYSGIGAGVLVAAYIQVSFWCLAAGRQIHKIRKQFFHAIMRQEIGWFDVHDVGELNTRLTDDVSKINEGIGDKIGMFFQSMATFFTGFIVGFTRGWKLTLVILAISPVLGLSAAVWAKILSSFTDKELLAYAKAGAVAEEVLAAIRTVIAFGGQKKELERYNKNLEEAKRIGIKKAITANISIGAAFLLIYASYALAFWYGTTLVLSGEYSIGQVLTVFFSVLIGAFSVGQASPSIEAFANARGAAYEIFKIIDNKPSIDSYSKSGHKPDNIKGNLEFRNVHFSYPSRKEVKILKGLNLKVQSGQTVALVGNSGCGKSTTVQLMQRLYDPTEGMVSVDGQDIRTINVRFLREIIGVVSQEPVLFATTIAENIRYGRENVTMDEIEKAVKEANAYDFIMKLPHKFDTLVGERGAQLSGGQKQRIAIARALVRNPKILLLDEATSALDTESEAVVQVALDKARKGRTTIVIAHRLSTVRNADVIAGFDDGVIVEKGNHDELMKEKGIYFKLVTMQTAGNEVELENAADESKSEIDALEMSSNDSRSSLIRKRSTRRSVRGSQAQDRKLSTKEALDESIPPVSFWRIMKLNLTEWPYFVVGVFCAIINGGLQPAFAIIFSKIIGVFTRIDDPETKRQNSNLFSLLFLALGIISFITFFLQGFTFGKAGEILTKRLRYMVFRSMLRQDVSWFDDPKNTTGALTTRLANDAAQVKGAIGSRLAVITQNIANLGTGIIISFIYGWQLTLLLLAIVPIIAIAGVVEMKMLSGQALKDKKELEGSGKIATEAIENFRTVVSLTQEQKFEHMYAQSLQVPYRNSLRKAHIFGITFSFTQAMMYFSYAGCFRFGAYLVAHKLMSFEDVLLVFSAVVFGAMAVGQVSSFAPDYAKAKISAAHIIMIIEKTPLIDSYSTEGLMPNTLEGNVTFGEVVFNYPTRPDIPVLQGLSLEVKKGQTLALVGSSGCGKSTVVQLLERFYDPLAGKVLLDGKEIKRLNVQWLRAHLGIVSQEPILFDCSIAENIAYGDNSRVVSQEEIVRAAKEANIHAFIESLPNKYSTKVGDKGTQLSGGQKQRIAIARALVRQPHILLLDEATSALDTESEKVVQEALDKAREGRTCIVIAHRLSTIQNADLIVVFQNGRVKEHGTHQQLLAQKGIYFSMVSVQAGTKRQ

With `CCCCCc1cc(O)c2c(c1)OC(C)(C)c1ccc(C)cc1-2`, the inhibition in [1] was 29.1%. This molecule yielded a score in [2] of -1.59. The molecule also registered a rescue above control in [3] of 9.18. Further, the cytochrome c release ratio in [4] is 1.94. In [5], the inhibition of aggregation was -2.04%. This molecule came in with a normalised LDH release in [6] of 0.953. Also, the glutamate uptake change in assay [7] is -26.4%. Further, the aggregation suppression score in assay [8] was -0.155.
Regarding `CN1C2CC(OC(=O)[C@H](CO)c3ccccc3)C[C@H]1CC2O` (stereo partly drawn), the inhibition in assay [1] worked out at 17.4%. In assay [2], the score amounted to 1.3. In addition, the rescue above control in assay [3] is -1.97. In [4], the cytochrome c release ratio was found to be 0.75. In assay [5], the inhibition of aggregation was 83.9%. The glutamate uptake change in [7] stood at 4.44%. In [9], the inclusion score was 2. The same molecule registered an aggregation suppression score in [8] of 1.3.
Regarding `CC(N)Cc1ccc2c(c1)OCO2` (stereo not drawn), the inhibition in [1] was -14.9%. Moreover, the score in assay [2] is 1.01. The molecule further came in with a rescue above control in assay [3] of -3.14. In assay [4], the cytochrome c release ratio turned out to be 1. The inhibition of aggregation in assay [5] is 21.1%. The glutamate uptake change in assay [7] is -7.15%. Also, the inclusion score in [9] was determined as 2. Further, the aggregation suppression score in assay [8] worked out at 1.15.
For `CNC(C)Cc1ccccc1` (stereo not drawn), the inhibition in assay [1] was 4.94%. This molecule yielded a score in [2] of 1.26. The molecule also showed a rescue above control in [3] of 3.06. The cytochrome c release ratio in [4] was 0.97. The inhibition of aggregation in assay [5] is -0.68%. Also, the glutamate uptake change in assay [7] is 6.37%. This molecule yielded an inclusion score in assay [9] of 2. The aggregation suppression score in assay [8] was determined as 1.49.
Take `CCNC(C)Cc1cccc(C(F)(F)F)c1` (stereo not drawn): in assay [10], the fluorescence slope change was 23.3% (inactive). Also, the inhibition in [1] is -12%. Also, in assay [2], the score came out at 1.17. For the same molecule, the rescue above control in [3] is -3.67. The cytochrome c release ratio in [4] stood at 0.91. For the same molecule, the inhibition of aggregation in assay [5] is 15.7%. For the same molecule, the glutamate uptake change in assay [7] is -14.9%. In assay [9], this molecule came in with an inclusion score of 2. This molecule registered an aggregation suppression score in assay [8] of 1.24.
For `COc1cc(CCN)cc(OC)c1OC`, the inhibition in assay [1] was 8.49%. The molecule also yielded a score in assay [2] of 1.47. Also, the rescue above control in [3] is -5.41. Besides, the cytochrome c release ratio in assay [4] was 0.91. Also, the inhibition of aggregation in assay [5] worked out at 22.4%. In addition, the glutamate uptake change in [7] was -3.12%. This molecule also registered an inclusion score in assay [9] of 2. The aggregation suppression score in assay [8] came out at 1.23.
For the molecule `O=c1ccc2cc(O[C@H]3O[C@H](CO)[C@@H](O)[C@H](O)[C@H]3O)c(O)cc2o1`, the inhibition in [1] is -25.3%. The same molecule came in with a score in assay [2] of 0.99. In assay [3], the rescue above control was -9.34. The cytochrome c release ratio in assay [4] was 0.66. Also, the inhibition of aggregation in assay [5] was 56.9%. Moreover, the glutamate uptake change in assay [7] came to 21.7%. This molecule displayed an inclusion score in assay [9] of 2. Besides, the aggregation suppression score in assay [8] was found to be 0.763.
In the case of `CNC1(c2ccccc2Cl)CCCCC1=O` (stereo not drawn), the inhibition in [1] amounted to 12.3%. The molecule also gave a score in assay [2] of 1.43. The molecule further had a rescue above control in assay [3] of -2.24. In addition, the cytochrome c release ratio in assay [4] is 1.27. Moreover, the inhibition of aggregation in [5] was determined as 3.17%. The glutamate uptake change in assay [7] was -3.45%. Also, in assay [9], the inclusion score was found to be 2. In addition, the aggregation suppression score in assay [8] was 1.36.
Regarding `CCC(=O)C(CC(C)N(C)C)(c1ccccc1)c1ccccc1` (stereo not drawn), in assay [1], the inhibition was -9.47%. The score in assay [2] is 1.06. In assay [3], this molecule yielded a rescue above control of 0.15. Further, the cytochrome c release ratio in assay [4] is 0.89. Moreover, the inhibition of aggregation in [5] is 21.1%. Besides, the glutamate uptake change in [7] was found to be 7.77%. Moreover, the inclusion score in [9] was found to be 2. In addition, in assay [8], the aggregation suppression score was determined as 0.899.
